Test results taken from PMC7862700, “An all-to-all approach to the identification of sequence-specific readers for epigenetic DNA modifications on cytosine”.

Legend:
Assay in all cases: DAPPL (digital affinity profiling via proximity ligation, sequencing); 10 mM Tris-HCl pH 7.5, 50 mM NaCl, 1 mM DTT, 4% glycerol, room temperature, 30 min; GST-TFs on glutathione beads, 16-mer random dsDNA library, 0.1% formaldehyde crosslink after washing; high values mean tight binding
FEV = biological target: T1, FEV (Homo sapiens, UniProt Q99581 1-238); conditions: protein: recombinant; tags: N-terminal GST; dsDNA, one strand shown
T1 sequence: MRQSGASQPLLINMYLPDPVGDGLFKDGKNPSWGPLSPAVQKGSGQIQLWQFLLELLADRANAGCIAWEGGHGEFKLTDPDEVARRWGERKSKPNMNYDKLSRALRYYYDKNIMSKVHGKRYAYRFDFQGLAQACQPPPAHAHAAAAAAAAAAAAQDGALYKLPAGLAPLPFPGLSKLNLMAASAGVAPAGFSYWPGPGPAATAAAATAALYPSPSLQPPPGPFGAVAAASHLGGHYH
Procedure, shortened: (§1)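 GST fusions of human transcription factors were expressed in yeast and captured with glutathione beads. Once given DNA barcodes and pooled alongside a tag-only sample, they were incubated for 30 min at room temperature with 200 nmole of a random double-stranded 16-mer DNA library in Tris/NaCl/DTT/glycerol buffer, then washed, crosslinked (0.1% formaldehyde), proximity-ligated, PCR-amplified and sequenced on an Illumina NextSeq500. The binding signal of each hexamer is its read frequency for a factor divided by its frequency for the tag-only sample.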

ETV5 = ETV5 (Homo sapiens, UniProt P41161 1-510); conditions: protein: recombinant; tags: N-terminal GST; dsDNA, one strand shown
Sequence of ETV5 (P41161 whole entry): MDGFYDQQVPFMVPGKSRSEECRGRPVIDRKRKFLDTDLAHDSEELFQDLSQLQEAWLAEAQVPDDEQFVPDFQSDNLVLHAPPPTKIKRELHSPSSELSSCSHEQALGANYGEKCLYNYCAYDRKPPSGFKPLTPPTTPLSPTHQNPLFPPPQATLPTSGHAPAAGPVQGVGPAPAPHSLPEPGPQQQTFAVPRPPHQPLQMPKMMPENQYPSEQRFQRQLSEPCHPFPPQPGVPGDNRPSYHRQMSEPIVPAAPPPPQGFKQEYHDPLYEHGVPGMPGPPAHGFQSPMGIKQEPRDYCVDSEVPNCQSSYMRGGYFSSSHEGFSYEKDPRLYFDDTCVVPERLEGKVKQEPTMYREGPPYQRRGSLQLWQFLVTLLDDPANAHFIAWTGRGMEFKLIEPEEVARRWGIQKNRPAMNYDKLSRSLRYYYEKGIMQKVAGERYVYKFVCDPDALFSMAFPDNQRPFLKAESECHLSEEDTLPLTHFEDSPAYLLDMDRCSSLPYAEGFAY
Procedure, shortened: as §1

HSF1 = HSF1 (Homo sapiens, UniProt Q00613 1-529); conditions: protein: recombinant; tags: N-terminal GST; chain copies: 3; dsDNA, one strand shown
Sequence of HSF1 (Q00613 whole entry): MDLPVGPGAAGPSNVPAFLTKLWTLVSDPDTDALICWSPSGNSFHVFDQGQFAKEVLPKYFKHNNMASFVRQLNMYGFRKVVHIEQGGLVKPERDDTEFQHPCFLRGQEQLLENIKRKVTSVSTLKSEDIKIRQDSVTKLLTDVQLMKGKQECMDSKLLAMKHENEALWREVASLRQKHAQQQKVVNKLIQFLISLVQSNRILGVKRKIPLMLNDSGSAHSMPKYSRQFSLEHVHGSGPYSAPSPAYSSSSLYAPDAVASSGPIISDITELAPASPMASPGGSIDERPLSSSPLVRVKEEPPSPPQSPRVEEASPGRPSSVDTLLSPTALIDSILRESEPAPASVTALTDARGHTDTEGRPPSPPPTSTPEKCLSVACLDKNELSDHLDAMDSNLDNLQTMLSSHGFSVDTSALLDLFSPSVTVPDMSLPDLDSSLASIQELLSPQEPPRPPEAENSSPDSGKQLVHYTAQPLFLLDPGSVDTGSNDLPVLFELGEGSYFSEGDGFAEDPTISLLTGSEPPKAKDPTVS
Procedure, shortened: as §1

SPIC = biological target: T2, SPIC (Homo sapiens, UniProt Q8N5J4 1-248); conditions: protein: recombinant; tags: N-terminal GST; dsDNA, one strand shown
T2 sequence: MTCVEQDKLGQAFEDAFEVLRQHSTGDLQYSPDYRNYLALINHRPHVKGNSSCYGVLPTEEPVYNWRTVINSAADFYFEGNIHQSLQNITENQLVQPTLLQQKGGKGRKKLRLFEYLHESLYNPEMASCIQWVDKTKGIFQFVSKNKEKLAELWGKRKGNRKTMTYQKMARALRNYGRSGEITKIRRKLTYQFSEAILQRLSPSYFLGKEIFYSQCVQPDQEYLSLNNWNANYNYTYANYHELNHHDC
Procedure, shortened: as §1

ELF4 = ELF4 (Homo sapiens, UniProt Q99607 1-663); conditions: protein: recombinant; tags: N-terminal GST; dsDNA, one strand shown
Sequence of ELF4 (Q99607 whole entry): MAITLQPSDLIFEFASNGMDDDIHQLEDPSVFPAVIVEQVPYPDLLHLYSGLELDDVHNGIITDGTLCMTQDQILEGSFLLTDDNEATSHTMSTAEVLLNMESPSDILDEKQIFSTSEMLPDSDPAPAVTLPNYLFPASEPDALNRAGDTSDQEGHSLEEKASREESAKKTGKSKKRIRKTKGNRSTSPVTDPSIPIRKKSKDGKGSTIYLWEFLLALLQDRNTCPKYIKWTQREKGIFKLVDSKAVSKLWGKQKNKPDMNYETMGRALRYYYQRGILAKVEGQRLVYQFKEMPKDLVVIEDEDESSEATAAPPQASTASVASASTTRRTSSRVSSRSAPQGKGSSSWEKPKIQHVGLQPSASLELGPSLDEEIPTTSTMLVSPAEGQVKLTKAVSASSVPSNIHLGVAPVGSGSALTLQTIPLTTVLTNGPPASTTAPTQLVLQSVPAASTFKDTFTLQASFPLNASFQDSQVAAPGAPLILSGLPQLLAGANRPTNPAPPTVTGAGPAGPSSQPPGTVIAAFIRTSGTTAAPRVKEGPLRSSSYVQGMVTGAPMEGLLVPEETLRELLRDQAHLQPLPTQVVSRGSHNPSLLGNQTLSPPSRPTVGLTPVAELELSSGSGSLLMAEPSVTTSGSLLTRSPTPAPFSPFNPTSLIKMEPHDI
Procedure, shortened: as §1

ELK4 = biological target: T3, ELK4 (Homo sapiens, UniProt P28324-2 1-405); conditions: protein: recombinant; tags: N-terminal GST; dsDNA, one strand shown
T3 sequence: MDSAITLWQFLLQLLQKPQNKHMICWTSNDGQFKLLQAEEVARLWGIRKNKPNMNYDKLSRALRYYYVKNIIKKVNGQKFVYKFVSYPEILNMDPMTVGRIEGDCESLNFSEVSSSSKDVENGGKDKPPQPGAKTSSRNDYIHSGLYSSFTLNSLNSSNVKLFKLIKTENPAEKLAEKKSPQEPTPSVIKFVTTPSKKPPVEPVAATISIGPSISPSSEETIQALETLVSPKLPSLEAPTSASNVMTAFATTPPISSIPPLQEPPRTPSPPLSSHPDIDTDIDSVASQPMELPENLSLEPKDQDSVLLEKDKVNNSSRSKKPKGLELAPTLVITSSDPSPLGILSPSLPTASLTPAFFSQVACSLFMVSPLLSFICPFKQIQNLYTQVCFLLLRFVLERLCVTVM
Procedure, shortened: as §1

ETV2 = biological target: T4, ETV2 (Homo sapiens, UniProt O00321 1-342); conditions: protein: recombinant; tags: N-terminal GST; dsDNA, one strand shown
T4 sequence: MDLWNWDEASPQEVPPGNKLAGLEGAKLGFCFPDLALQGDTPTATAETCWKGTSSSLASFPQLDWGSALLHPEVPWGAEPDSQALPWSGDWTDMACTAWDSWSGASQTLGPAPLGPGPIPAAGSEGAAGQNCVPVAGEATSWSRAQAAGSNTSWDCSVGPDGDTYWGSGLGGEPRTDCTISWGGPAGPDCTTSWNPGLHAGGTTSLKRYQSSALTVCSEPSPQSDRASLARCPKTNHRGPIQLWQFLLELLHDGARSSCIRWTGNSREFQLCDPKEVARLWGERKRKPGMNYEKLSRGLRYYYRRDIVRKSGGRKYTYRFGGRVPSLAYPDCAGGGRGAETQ
Procedure, shortened: as §1

ELF3 = biological target: T5, ELF3 (Homo sapiens, UniProt P78545 1-371); conditions: protein: recombinant; tags: N-terminal GST; dsDNA, one strand shown
T5 sequence: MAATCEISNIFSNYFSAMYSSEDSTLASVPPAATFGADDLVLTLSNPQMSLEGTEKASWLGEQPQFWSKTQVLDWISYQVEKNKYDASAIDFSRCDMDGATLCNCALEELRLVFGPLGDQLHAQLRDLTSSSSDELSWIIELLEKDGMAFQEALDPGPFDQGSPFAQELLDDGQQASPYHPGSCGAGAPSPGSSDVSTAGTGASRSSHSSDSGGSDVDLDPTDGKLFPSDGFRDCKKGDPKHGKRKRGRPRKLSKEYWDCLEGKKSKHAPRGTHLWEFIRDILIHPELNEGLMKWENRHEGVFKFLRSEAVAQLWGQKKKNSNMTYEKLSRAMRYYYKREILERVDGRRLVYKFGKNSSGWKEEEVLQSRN
Procedure, shortened: as §1

CRX = CRX (Homo sapiens, UniProt O43186 1-299); conditions: protein: recombinant; tags: N-terminal GST; dsDNA, one strand shown
Sequence of CRX (O43186 whole entry): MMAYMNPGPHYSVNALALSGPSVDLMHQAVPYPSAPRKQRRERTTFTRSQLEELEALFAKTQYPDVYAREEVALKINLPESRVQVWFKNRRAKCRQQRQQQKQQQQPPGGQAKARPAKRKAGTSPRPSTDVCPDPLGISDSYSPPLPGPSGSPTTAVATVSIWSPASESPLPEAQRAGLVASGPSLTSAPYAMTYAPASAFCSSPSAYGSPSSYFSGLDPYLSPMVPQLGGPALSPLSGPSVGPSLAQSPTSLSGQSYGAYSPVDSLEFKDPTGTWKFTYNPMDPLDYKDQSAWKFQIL
Procedure, shortened: as §1

ETV1 = ETV1 (Homo sapiens, UniProt P50549 1-477); conditions: protein: recombinant; tags: N-terminal GST; dsDNA, one strand shown
Sequence of ETV1 (P50549 whole entry): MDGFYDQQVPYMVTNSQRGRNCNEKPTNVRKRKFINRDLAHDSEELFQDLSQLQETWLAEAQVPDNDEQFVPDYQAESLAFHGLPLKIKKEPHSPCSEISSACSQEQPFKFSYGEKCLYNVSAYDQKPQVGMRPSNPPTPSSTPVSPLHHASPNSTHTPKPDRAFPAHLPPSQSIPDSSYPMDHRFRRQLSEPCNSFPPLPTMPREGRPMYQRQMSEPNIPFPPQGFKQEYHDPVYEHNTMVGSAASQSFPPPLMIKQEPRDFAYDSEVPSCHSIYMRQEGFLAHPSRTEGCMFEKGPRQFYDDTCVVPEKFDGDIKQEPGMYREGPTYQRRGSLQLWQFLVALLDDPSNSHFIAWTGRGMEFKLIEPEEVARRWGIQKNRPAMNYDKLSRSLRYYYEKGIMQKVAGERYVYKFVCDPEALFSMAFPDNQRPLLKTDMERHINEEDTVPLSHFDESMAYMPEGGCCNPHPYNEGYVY
Procedure, shortened: as §1

ERF = biological target: T6, ERF (Homo sapiens, UniProt P50548 1-548); conditions: protein: recombinant; tags: N-terminal GST; dsDNA, one strand shown
T6 sequence: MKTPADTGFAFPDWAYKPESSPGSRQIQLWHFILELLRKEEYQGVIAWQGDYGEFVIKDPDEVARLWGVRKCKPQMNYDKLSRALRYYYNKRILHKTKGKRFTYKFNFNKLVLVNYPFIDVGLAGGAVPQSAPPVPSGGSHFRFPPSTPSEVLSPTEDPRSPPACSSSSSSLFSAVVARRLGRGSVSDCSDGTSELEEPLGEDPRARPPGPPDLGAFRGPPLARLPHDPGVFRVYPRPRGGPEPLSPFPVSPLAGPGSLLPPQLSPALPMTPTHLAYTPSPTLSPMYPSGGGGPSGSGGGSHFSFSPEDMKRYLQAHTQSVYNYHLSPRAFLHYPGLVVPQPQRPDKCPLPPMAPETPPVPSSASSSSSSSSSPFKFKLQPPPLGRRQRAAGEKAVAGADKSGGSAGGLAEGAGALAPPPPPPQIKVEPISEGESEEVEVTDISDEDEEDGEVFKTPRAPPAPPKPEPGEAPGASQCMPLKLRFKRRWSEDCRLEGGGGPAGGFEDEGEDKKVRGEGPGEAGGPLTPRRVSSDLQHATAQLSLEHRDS
Procedure, shortened: as §1

ETV3L = biological target: T7, ETV3L (Homo sapiens, UniProt Q6ZN32 1-361); conditions: protein: recombinant; tags: N-terminal GST; dsDNA, one strand shown
T7 sequence: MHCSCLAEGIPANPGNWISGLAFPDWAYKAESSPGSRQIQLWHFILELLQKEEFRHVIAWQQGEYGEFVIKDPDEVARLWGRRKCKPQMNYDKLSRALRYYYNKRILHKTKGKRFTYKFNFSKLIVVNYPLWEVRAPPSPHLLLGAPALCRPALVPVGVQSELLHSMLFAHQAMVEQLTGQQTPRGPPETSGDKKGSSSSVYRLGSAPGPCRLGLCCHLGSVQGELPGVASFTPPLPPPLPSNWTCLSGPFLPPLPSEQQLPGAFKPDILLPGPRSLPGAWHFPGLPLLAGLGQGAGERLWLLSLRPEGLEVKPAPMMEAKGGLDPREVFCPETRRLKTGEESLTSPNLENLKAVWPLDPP
Procedure, shortened: as §1

ETS2 = biological target: T8, ETS2 (Homo sapiens, UniProt P15036 1-469); conditions: protein: recombinant; tags: N-terminal GST; dsDNA, one strand shown
T8 sequence: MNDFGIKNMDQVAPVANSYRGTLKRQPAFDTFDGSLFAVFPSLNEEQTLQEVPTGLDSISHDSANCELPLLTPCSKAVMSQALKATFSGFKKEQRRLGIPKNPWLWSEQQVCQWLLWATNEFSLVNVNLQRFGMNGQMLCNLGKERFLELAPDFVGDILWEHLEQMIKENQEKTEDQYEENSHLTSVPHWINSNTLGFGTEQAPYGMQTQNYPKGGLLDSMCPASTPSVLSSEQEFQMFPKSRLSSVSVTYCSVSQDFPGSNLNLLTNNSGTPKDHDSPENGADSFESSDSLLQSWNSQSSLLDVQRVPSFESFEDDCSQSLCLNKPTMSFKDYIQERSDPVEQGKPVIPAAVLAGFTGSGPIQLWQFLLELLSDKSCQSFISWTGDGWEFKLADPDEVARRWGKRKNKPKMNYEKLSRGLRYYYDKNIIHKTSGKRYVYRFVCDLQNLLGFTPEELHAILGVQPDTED
Procedure, shortened: as §1

SPDEF = biological target: T9, SPDEF (Homo sapiens, UniProt O95238 1-335); conditions: protein: recombinant; tags: N-terminal GST; dsDNA, one strand shown
T9 sequence: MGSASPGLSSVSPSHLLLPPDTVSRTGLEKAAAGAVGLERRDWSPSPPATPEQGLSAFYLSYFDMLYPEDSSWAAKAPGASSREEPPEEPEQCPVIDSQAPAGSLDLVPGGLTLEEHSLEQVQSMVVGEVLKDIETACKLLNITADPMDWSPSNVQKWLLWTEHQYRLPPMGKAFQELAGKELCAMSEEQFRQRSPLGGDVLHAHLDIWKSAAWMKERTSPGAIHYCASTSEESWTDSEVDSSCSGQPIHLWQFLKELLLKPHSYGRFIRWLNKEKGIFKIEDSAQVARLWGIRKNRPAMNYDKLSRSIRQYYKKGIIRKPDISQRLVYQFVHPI
Procedure, shortened: as §1

ETV7 = biological target: T10, ETV7 (Homo sapiens, UniProt Q9Y603 1-341); conditions: protein: recombinant; tags: N-terminal GST; dsDNA, one strand shown
T10 sequence: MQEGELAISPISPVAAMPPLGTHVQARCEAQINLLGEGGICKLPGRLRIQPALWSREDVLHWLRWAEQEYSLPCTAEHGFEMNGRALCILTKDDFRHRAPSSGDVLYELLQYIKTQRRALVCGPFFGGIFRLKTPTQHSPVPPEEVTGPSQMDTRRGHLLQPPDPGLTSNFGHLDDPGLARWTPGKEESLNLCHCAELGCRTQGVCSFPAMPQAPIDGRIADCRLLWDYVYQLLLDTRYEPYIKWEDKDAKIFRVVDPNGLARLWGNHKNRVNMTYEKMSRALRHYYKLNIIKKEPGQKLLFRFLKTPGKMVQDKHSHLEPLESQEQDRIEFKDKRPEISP
Procedure, shortened: as §1

ELF5 = biological target: T11, ELF5 (Homo sapiens, UniProt Q9UKW6-2 1-255); conditions: protein: recombinant; tags: N-terminal GST; dsDNA, one strand shown
T11 sequence: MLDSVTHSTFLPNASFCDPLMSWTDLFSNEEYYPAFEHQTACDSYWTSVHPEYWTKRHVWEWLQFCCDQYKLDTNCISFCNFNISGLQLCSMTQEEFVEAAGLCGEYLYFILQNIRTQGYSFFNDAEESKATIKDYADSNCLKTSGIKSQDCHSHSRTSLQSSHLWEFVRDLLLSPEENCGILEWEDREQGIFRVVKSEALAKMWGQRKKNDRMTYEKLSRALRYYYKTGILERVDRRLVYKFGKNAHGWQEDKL
Procedure, shortened: as §1

ETV3 = biological target: T12, ETV3 (Homo sapiens, UniProt P41162-2 1-143); conditions: protein: recombinant; tags: N-terminal GST; dsDNA, one strand shown
T12 sequence: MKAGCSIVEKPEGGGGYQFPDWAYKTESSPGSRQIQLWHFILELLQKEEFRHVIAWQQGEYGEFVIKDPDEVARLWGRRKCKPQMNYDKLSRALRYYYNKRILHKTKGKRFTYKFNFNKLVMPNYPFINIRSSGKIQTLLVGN
Procedure, shortened: as §1

ETV6 = ETV6 (Homo sapiens, UniProt P41212 1-452); conditions: protein: recombinant; tags: N-terminal GST; dsDNA, one strand shown
Sequence of ETV6 (P41212 whole entry): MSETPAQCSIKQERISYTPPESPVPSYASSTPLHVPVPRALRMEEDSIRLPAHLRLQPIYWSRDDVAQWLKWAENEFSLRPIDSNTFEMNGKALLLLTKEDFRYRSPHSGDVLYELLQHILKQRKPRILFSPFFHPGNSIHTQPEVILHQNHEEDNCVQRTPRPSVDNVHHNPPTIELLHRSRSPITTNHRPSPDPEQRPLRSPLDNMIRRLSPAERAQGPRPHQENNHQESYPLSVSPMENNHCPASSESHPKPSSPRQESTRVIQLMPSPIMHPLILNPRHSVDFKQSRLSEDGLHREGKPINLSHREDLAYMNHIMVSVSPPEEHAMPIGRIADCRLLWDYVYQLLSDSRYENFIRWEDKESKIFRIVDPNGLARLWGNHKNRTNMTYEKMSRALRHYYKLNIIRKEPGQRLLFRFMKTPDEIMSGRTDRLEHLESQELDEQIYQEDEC
Procedure, shortened: as §1

TCACTT was tested, and the binding signal (FEV) was 1.99 fold enrichment (6-mer frequency, TF over GST control), the binding signal (ETV5) was 1.75 fold enrichment (6-mer frequency, TF over GST control) and the binding signal (HSF1) was 1.14 fold enrichment (6-mer frequency, TF over GST control). The binding signal (SPIC) was 1.62 fold enrichment (6-mer frequency, TF over GST control), the binding signal (ELF4) was 1.74 fold enrichment (6-mer frequency, TF over GST control) and the binding signal (ELK4) was 1.74 fold enrichment (6-mer frequency, TF over GST control). The binding signal (ETV2) was 1.72 fold enrichment (6-mer frequency, TF over GST control), the binding signal (ELF3) was 1.62 fold enrichment (6-mer frequency, TF over GST control) and the binding signal (CRX) was 1.23 fold enrichment (6-mer frequency, TF over GST control). The binding signal (ETV1) was 1.67 fold enrichment (6-mer frequency, TF over GST control), the binding signal (ERF) was 1.56 fold enrichment (6-mer frequency, TF over GST control) and the binding signal (ETV3L) was 1.5 fold enrichment (6-mer frequency, TF over GST control). The binding signal (ETS2) was 1.69 fold enrichment (6-mer frequency, TF over GST control), the binding signal (SPDEF) was 1.73 fold enrichment (6-mer frequency, TF over GST control) and the binding signal (ETV7) was 1.63 fold enrichment (6-mer frequency, TF over GST control). For the same sequence, the binding signal (ELF5) was 1.79 fold enrichment (6-mer frequency, TF over GST control), the binding signal (ETV3) was 1.55 fold enrichment (6-mer frequency, TF over GST control) and the binding signal (ETV6) was 1.67 fold enrichment (6-mer frequency, TF over GST control).
